# High-throughput results deposited in PubChem BioAssay by National Center for Advancing Translational Sciences (NCATS).
# An excerpt weighted towards active compounds, which were near 4.3% of everything screened.
# uPA surface inh = cell surface uPA generation inhibition | cell surface uPA generation assay, qHTS | Potency, µM (highest dose often 38.3 µM), inactives show top-dose activity change, negative = inhibition, usual class: inhibitors | 0.31% of 330,000 active | AID 540303; active = well fitted inhibition curve with a large enough effect; inconclusive = small, poorly fitted or top-dose-only effect; inactive = no such curve, though single readings can be large or run the other way; tested in mouse RAW 264.7 cells; note: potency is the fitted concentration of half-maximal effect; % is set by controls: 0 for no effect and ±100 for the full control effect; nearly all actives have a fitted effect of over 55% in size
# MCF10A rerep = inducers of DNA re-replication in MCF 10A breast cells | MCF 10A DNA re-replication, Hoechst nuclear intensity, 48 h | Potency, µM (highest dose often 46.1 µM), for the others: at the highest dose activity, positive = re-replication, hits mostly activators | 2.9% of 350,000 active; note: potency is the fitted concentration of half-maximal effect; % of control where 0% means no effect; nearly all actives have a fitted effect of over 50% in size
# SW480 rerep = inducers of DNA re-replication in SW480 colon cancer cells | SW480 DNA re-replication, Hoechst DNA content imaging, 48 h | Potency, µM (doses to about 46.1 µM), inactives show at the highest dose re-replication activation, usual class: activators | 1.8% of 340,000 active | AID 624297; note: potency is the fitted concentration of half-maximal effect; % of control where 0% means no effect; nearly all actives have a fitted effect of over 55% in size
#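 Readout is total intensity of Hoechst-stained nuclei, excited at 405 nm and collected at 500-530 nm. Compound treatment lasted 48 hr at 37 C in 5% CO2 before staining.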
# Giardia killer = Giardia lamblia killing; Giardia lamblia trophozoite viability; activity change, % at 7.66 µM, hits read low; 0.15% of 340,000 active; AID 540267; in the data active = activity change below about -80%; inconclusive = between about -30% and that limit;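 note: parasites exposed to compound for two days anaerobically before the ATP read; % is set by controls: 0 for no effect and ±100 for the full control effect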
#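 Each well holds 100 Giardia trophozoites and compound. After two days (48 hrs) at 37 deg C in anaerobic conditions, ATP is quantified by luminescence.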
# Starred values were filed as active, the others as inactive; ? = inconclusive; . = not tested or not shown; [ ] = another dose, or the depositor's remark. Unless noted, calls come from the whole dose curve; as a rule, active = well fitted activation curve with a large enough effect; inconclusive = small, poorly fitted or top-dose-only effect; inactive = no such curve, though single readings can be large or run the other way.
SMILES,uPA surface inh,MCF10A rerep,SW480 rerep,Giardia killer
Nc1ccc(-n2nc3ccccc3n2)cc1,-5%,23µM*,?,?
Fc1ccccc1NC(=S)N/N=C/c1ccccc1Br,.,?,18µM*,2
COc1ccc(CNC(=O)CCCC(=O)n2nc(C)c3ccccc32)cc1,0%,9%,-4%,9
CCN(CC)C(=S)SCC(=O)c1ccccc1,-4%,15%,?,-14
CCCN1CNc2c(c(=O)[nH]c(=S)n2CCc2cccc(OC)c2OC)C1,.,.,.,-16
O=C(COc1ccc(Cl)cc1Cl)N/N=C/CCc1ccccc1,-11%,-8%,-2%,-17
CCNc1ccc(Br)cc(C(=O)/C=C/c2ccc(Cl)cc2)c1=O,-7%,13µM*,?,-3
COc1ccc(Br)cc1C(=O)Nc1ccc(Cc2ccncc2)cc1,.,?,2%,-1
CN(C)c1oc(-c2ccccc2)nc1C#N,.,-4%,-9%,-1
O=C(NCCCN1CCOCC1)c1cccc(S(=O)(=O)N2CCc3ccccc3C2)c1,-1%,?,22%[1.84 µM],-3
O=C(N/N=C/c1cccs1)c1cc(-c2ccncc2)nc2ccccc12,-16%,?,?,3
CC(=O)Nc1ccc(SCC(Cc2ccccc2)N2CCN(CCc3ccccc3)CCC2=O)cc1 (centres undefined),.,.,.,-15
COC(=O)N/N=C/c1cn(CCCOc2ccccc2)c2ccccc12,-4%,?,?,-5
O=C1c2ccccc2C(=O)c2c1cccc2N1CCCC1,-2%,-1%,-19%,-19
COc1ccc(S(=O)(=O)Oc2ccc3ccccc3c2)cc1,-3%,?,?,37
O=C1CN(C(=O)/C=C/c2cc(Br)ccc2F)CCN1,-1%,0%,-8%,-23
COc1ccc(-n2c(C)cc(C(=O)CN3C(=O)NC4(CCCc5sccc54)C3=O)c2C)cc1 (centres undefined),11µM*,?,6%,-10
CC1=CC(C)(C)N2C(=O)C(=O)c3cc(OC(=O)c4ccco4)cc1c32,-11%,?,1.3µM*,-4
CCCS(=O)(=O)c1c(S(=O)(=O)CCC)c2c(C)cccn2c1C(=O)OC,0%,21µM*,?,-15
C#CCOc1ccc2c(C)cc(=O)oc2c1,3%,-10%,7%,-4
O=C(c1ccc([N+](=O)[O-])o1)N1CCc2ccccc21,-7%,9.2µM*,21µM*,-88*
CCSc1nc(CC)c2c(c1C#N)CCCC2,5%,-4%,0.52µM*,-6
Cc1ccc(CN2CCc3c(OCc4ccc(F)cc4)cccc3C2=O)cc1,-7%,11%,0%,2
Cc1ccc(C(=O)c2cc([N+](=O)[O-])ccc2N2CCN(C)CC2)cc1,-12%,16µM*,10µM*,-28
Cc1nc(C)c2c(=O)cc(-c3ccccc3)[nH]c2n1,.,7.9µM*,8.9µM*,6
SMILES,uPA surface inh,MCF10A rerep,SW480 rerep,Giardia killer
CCCCC(=O)Nc1ccc(Br)cn1,-3%,-7%,-6%,-16
Cn1c(CN2CCN(c3cccc(Cl)c3)CC2)nc2ccccc21,1%,?,21µM*,-14
COCC(=O)N/N=C\c1cccc(OC)c1OC/C=C/c1ccccc1,-2%,11%,16µM*,13
CC(=O)Nc1c(Cl)cc2c(c1Cl)C(=O)c1ccccc1-2,-4%,4%,-2%,-10
Cn1c(SCc2ccon2)nc2ccccc2c1=O,-12%,8.2µM*,15µM*,2
COc1ccc(-c2cc(C(=O)Nc3ccccc3N3CCOCC3)c3ccccc3n2)cc1OC,6%,16µM*,?,9
O=c1c(Cc2c(F)cccc2Cl)c(O)ccn1C1CCCCCC1,-2%,0.18µM*,-32%,9
Cc1cc(=O)n2[nH]c(=O)c(N=Nc3ccccc3)c2[nH]1,3%,2%,1%[9.22 µM],-26
Cc1cc(NC(=O)c2ccc(F)cc2F)n(-c2nc3ccccc3[nH]2)n1,.,?,1%,-1
CCOc1ccc(Oc2ccc(C(F)(F)F)cc2NC(=O)C2=COCCO2)cc1,4%,17%,0%,-29
O=C(CCCOc1ccc(Cl)cc1Cl)N/N=C/c1ccccc1,1%,?,1.6µM*,7
O=c1c([N+](=O)[O-])cccn1Cc1cccc(Br)c1,-6%,4%,-6%,-85*
CCN(CC)CCNC(=O)c1cc(-c2ccc(Br)s2)nc2ccccc12,2%,?,?,3
COc1cccc(C2CN(c3ccc(F)cc3F)N=C2c2cccs2)c1OC (centres undefined),-18%,?,4.1µM*,26
COc1ccc(CCNC(=O)c2cc(-c3ccco3)on2)cc1OC,-6%,-3%,5.8µM*,-29
Fc1ccc(CN2CCN3CCCC3C2C2CCCCC2)cc1F (centres undefined),-4%,21µM*,?,-12
NC[C@@H]1O[C@H](O[C@H]2[C@H](O)[C@H](O[C@@H]3O[C@H](CO)[C@@H](O)[C@H](N)[C@@H]3O)[C@@H](N)C[C@H]2N)[C@@H](O)[C@H](O)[C@@H]1O,.,1%[20.6 µM],-3%[20.6 µM],.
COc1cc(CN2CCN(c3cccc(Cl)c3)CC2)cc(OC)c1OC,.,16µM*,16µM*,5
Cc1cccn2c(=O)c3cc(C(N)=S)c(=N)n(CCCN4CCOCC4)c3nc12,?,?,8.2µM*,20
Cc1c(C(=O)c2ccc(Cl)cc2[N+](=O)[O-])c2ccccn2c1CCC#N,-3%,12%,-5%,-100*
Cc1nn(CC(C)C)c(Cl)c1C(=O)N(c1ccc(Cl)cc1F)S(C)(=O)=O,-6%,21µM*,11%,-20
CN=Cc1nc(-c2ccccc2)oc1O,-4%,-1%,-6%,-6
